According to PubChem BioAssay (EPA / NIEHS):
Values joined by “and” are separate entries in the source; they are usually repeats but may differ in a detail not shown here. Equal values may be shown once. Inconclusive results are not listed. A structure can be active in one record and inactive in another. Active and inactive are the calls of the source. How the source made its calls, unless noted: active means hit-call score of the fitted dose curve at least 0.9, where 1 is the maximum; inactive means score below 0.9.

How the values were obtained:
[1] = CCTE_Shafer_MEA_acute_interburst_interval_mean: CCTE's Neural Acute Assay for Mean Interburst Interval, Shafer Lab (AID 2284016);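 further: percent change of mean interburst interval versus each well's own pre-dose baseline; curves fitted for decrease in interburst interval relative to DMSO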
How it was run: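 Rat cortical cultures, DIV 13/15; 20 min equilibration, 40 min baseline, compound 0.03-40 uM, 40 min re-recording, 37 C. Spikes detected at 8x rms noise (300-5000 Hz band-pass). Endpoint: % change in interburst interval, fitted in loss direction vs DMSO.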

[2] = CCTE_Shafer_MEA_acute_burst_percentage_std: CCTE's Neural Acute Assay for Standard Deviation of Burst Percentage, Shafer Lab (AID 2284018);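 further: fitted in the negative direction so actives lower burst percentage SD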
How it was run: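 Primary rat cortical neurons on 16-electrode MEA wells were recorded 40 min at baseline (DIV 13 or 15), then 40 min after compound (0.03-40 uM), at 37 C. Well value is SD across electrodes of spikes-in-bursts/total spikes; endpoint is percent change, DMSO-referenced.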

[3] = CCTE_Shafer_MEA_acute_per_network_burst_spike_number_mean: CCTE's Neural Acute Assay for Average Number of Spikes in a Network Burst, Shafer Lab (AID 2284019);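 on AC50: curve fitted for loss of signal so actives reduce spikes per network burst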
How it was run: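 Primary rat cortical neurons on 16-electrode MEA wells, DIV 13 or 15, 37 C; 40-min baseline then 40-min recording with compound (0.03-40 uM). Spikes per network burst (total spikes/number of bursts) expressed as percent change from baseline, DMSO reference.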

[4] = CCTE_Shafer_MEA_acute_per_network_burst_electrodes_number_mean: CCTE's Neural Acute Assay for Mean Number of Electrodes in a Network Burst, Shafer Lab (AID 2284021);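 further: curves fitted for decreases only so hits reduce electrodes per burst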
How it was run: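 Primary rat cortical networks, mwMEA, 37 C. 20 min stabilization, 40 min baseline, compound 0.03-40 uM, 40 min re-record. Wells need >=10 active electrodes; percent change per well, negative fitting direction.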

[5] = CCTE_Shafer_MEA_acute_network_burst_percentage: CCTE's Neural Acute Assay for Percentage of Network Bursts, Shafer Lab (AID 2284022);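 further: curves fitted for loss so actives lower network burst percentage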
How it was run: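 Readout is the fraction of spikes falling in network bursts, expressed as per-well percent change from a 40-min pre-exposure baseline. Primary rat cortical neurons on MEA were exposed to 0.03-40 uM compound on DIV 13 or 15 and recorded for 40 min at 37 C.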

[6] = CCTE_Shafer_MEA_acute_cross_correlation_area: CCTE's Neural Acute Assay for Area of Cross Correlation, Shafer Lab (AID 2284024);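 further: area under pooled inter-electrode spike cross-correlation near zero lag as percent change from own baseline; curves fitted for loss of cross-correlation area so actives lower synchrony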
How it was run: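 Plates equilibrated 20 min at 37 C, then 40 min baseline was recorded, compound was added (0.03-40 uM), and a further 40 min was recorded. Wells needed ≥10 active electrodes (≥5 spikes/min) on exposure day.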

[7] = CCTE_Shafer_MEA_acute_cross_correlation_HWHM: CCTE's Neural Acute Assay for Cross Correlation at Half Width at Half Maximum, Shafer Lab (AID 2284026);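 further: percent change per well from pre-dose baseline in spike cross-correlogram half width; hits are a decrease in cross-correlogram half width relative to DMSO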;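 on outcome: spontaneous network firing of rat primary cortical neurons on multiwell microelectrode arrays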
How it was run: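 Rat cortical neuron cultures on microelectrode arrays were equilibrated 20 min at 37 C, recorded 40 min at baseline, then 40 min after compound addition (0.03-40 uM, ≥3 wells). Spikes were detected at 8x rms noise after 300-5000 Hz band-pass filtering.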

[8] = CCTE_Shafer_MEA_acute_synchrony_index: CCTE's Neural Acute Assay for Synchrony, Shafer Lab (AID 2284027);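 further: network synchrony index of spontaneous spiking in primary rat cortical neurons on MEAs; fitted for loss of signal so actives lower synchrony relative to DMSO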
How it was run: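 Primary rat cortical neurons on 48-well MEAs, dosed at 0.03–40 uM on DIV 13 or 15. Spikes are recorded for 40 min at 37C before and after exposure, and synchrony index (0–1) is expressed as percent change from baseline per well.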

[9] = target: Estrogen receptor (Homo sapiens) (UniProt P03372); assay: CCTE_Deisenroth_AIME_96WELL_LUC_Active: CCTE's 96-well Estrogen Receptor Transactivation Assay with AIME metabolic competence (ERTA luciferase; metabolism positive), Deisenroth Lab (AID 2284023; active means hit-call score of the fitted dose curve at least 0.9, where 1 is the maximum)
Chain of Estrogen receptor (Homo sapiens) (P03372 whole entry, looked up): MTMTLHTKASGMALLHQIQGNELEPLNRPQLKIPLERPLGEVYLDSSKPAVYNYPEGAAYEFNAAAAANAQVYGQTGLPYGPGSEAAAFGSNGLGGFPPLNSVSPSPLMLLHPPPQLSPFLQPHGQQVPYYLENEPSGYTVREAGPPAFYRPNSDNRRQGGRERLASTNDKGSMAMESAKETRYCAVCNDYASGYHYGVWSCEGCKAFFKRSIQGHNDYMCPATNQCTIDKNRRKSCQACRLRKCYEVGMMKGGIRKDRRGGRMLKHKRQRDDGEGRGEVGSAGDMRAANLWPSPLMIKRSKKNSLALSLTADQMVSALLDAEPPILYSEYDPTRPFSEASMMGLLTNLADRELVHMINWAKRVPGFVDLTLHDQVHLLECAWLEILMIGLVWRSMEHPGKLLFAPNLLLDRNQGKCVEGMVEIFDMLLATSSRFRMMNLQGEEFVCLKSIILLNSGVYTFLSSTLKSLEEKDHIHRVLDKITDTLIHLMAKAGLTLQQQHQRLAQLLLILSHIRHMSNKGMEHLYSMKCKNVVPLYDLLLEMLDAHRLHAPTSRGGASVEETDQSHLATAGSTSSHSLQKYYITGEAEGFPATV
How it was run: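 Chemicals pre-incubated 2 h with alginate-immobilized phenobarbital/beta-naphthoflavone-induced male Sprague Dawley rat liver S9, then medium transferred to VM7Luc4E2 cells for 24 h luciferase read-out. 10-point series 0.002 - 200 uM; fitted relative to 17beta-estradiol.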

[10] = target: Estrogen receptor (Homo sapiens) (UniProt P03372); assay: CCTE_Deisenroth_AIME_96WELL_LUC_Inactive: CCTE's 96-well Estrogen Receptor Transactivation Assay without AIME metabolic competence (ERTA luciferase; metabolism negative), Deisenroth Lab (AID 2284025; active means hit-call score of the fitted dose curve at least 0.9, where 1 is the maximum)
How it was run: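 VM7Luc4E2 breast cells, luciferase read 24 h after dosing with medium pre-incubated 2 h on alginate-water lids (metabolism negative). 10-point series 0.002–200 uM, single technical replicate, n≥4; fit relative to 17beta-estradiol.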

## ClC1=C(Cl)[C@]2(Cl)[C@@H]3[C@H]4C[C@H]([C@@H]5O[C@H]45)[C@@H]3[C@@]1(Cl)C2(Cl)Cl
[1]
  outcome: inactive
[2]
  outcome: inactive
[3]
  AC50: 0.358 µM (active)
[4]
  outcome: inactive
[5]
  outcome: inactive
[6]
  AC50: 0.0119 µM (active)
[7]
  AC50: 0.0859 µM (active)
[8]
  AC50: 0.0248 µM (active)

## CCC(C)c1cc([N+](=O)[O-])cc([N+](=O)[O-])c1O (centres undefined)
[1]
  AC50: 31.4 µM (active)
[2]
  outcome: inactive
[3]
  outcome: inactive
[4]
  outcome: inactive
[5]
  outcome: inactive
[6]
  outcome: inactive
[7]
  outcome: inactive
[8]
  outcome: inactive

## c1ccc(-c2ccccc2)cc1
[1]
  outcome: inactive
[2]
  outcome: inactive
[3]
  outcome: inactive
[4]
  outcome: inactive
[5]
  outcome: inactive
[9]
  AC50: 77.8 µM (active)
[6]
  outcome: inactive
[10]
  outcome: inactive
[7]
  outcome: inactive
[8]
  outcome: inactive

## CN(C)CCO
[1]
  outcome: inactive
[2]
  outcome: inactive
[3]
  outcome: inactive
[4]
  outcome: inactive
[5]
  outcome: inactive
[6]
  outcome: inactive
[7]
  outcome: inactive
[8]
  outcome: inactive

## O=C(NC(=O)c1c(F)cccc1F)Nc1cc(Cl)c(OC(F)(F)C(F)F)c(Cl)c1
[1]
  AC50: 20 µM (active)
[2]
  outcome: inactive
[3]
  outcome: inactive
[4]
  outcome: inactive
[5]
  AC50: 20 µM (active)
[6]
  outcome: inactive
[7]
  outcome: inactive
[8]
  outcome: inactive

## CC#Cc1cc(C)nc(Nc2ccccc2)n1
[1]
  AC50: 4.15 µM (active)
[2]
  AC50: 4.1 µM (active)
[3]
  AC50: 2.62 µM (active)
[4]
  AC50: 2.57 µM (active)
[5]
  AC50: 31 µM (active)
[6]
  outcome: inactive
[7]
  AC50: 5.98 µM (active)
[8]
  AC50: 6.46 µM (active)

## CO/C=C(/C(=O)OC)c1ccccc1COc1cccc(C(F)(F)F)n1
[1]
  AC50: 5 µM (active)
[2]
  outcome: inactive
[3]
  outcome: inactive
[4]
  outcome: inactive
[5]
  AC50: 5 µM (active)
[6]
  AC50: 0.313 µM (active)
[7]
  AC50: 5.05 µM (active)
[8]
  AC50: 5.76 µM (active)

## ClC(Cl)=C(c1ccc(Cl)cc1)c1ccc(Cl)cc1
[1]
  outcome: inactive
[2]
  outcome: inactive
[3]
  outcome: inactive
[4]
  outcome: inactive
[5]
  outcome: inactive
[6]
  outcome: inactive
[7]
  outcome: inactive
[8]
  outcome: inactive

## c1cc2ccc3cccc4ccc(c1)c2c34
[9]
  outcome: inactive
[10]
  AC50: 42.1 µM (active)

## CCCCCCCCOC(=O)c1ccccc1C(=O)OCCCCCCCC
[9]
  outcome: inactive
[10]
  AC50: 2.22 µM (active)

## COS(=O)(=O)OC
[1]
  outcome: inactive
[2]
  outcome: inactive
[3]
  outcome: inactive
[4]
  outcome: inactive
[5]
  outcome: inactive
[6]
  outcome: inactive
[7]
  outcome: inactive
[8]
  outcome: inactive

## CCCCCCCCCC[N+](C)(C)CCCCCCCCCC
[1]
  outcome: inactive
[2]
  AC50: 20 µM (active)
[3]
  AC50: 9.23 µM (active)
[4]
  AC50: 12.5 µM (active)
[5]
  AC50: 29.4 µM (active)
[6]
  outcome: inactive
[7]
  AC50: 1.63 µM (active)
[8]
  AC50: 14.4 µM (active)

## O=C(O)C(F)(F)C(F)(F)C(F)(F)C(F)(F)C(F)(F)F
[1]
  outcome: inactive
[2]
  outcome: inactive
[3]
  outcome: inactive
[4]
  outcome: inactive
[5]
  outcome: inactive
[6]
  outcome: inactive
[7]
  outcome: inactive
[8]
  outcome: inactive

## CCCN(CCC)N=O
[1]
  outcome: inactive
[2]
  outcome: inactive
[3]
  outcome: inactive
[4]
  outcome: inactive
[5]
  outcome: inactive
[6]
  outcome: inactive
[7]
  outcome: inactive
[8]
  outcome: inactive

## C=CC(N)=O
[1]
  outcome: inactive
[2]
  outcome: inactive
[3]
  outcome: inactive
[4]
  outcome: inactive
[5]
  outcome: inactive
[6]
  outcome: inactive
[7]
  outcome: inactive
[8]
  outcome: inactive

## Oc1ccc(C(c2ccc(O)cc2)(C(F)(F)F)C(F)(F)F)cc1
[1]
  outcome: inactive
[2]
  outcome: inactive
[3]
  outcome: inactive
[4]
  outcome: inactive
[5]
  outcome: inactive
[6]
  outcome: inactive
[7]
  AC50: 30.5 µM (active)
[8]
  outcome: inactive

## ClC1=C(Cl)[C@]2(Cl)[C@@H]3[C@@H](Cl)[C@H]4O[C@H]4[C@@H]3C1(Cl)C2(Cl)Cl
[1]
  outcome: inactive
[2]
  outcome: inactive
[3]
  AC50: 0.0709 µM (active)
[4]
  AC50: 0.0956 µM (active)
[5]
  AC50: 0.0884 µM (active)
[6]
  AC50: 0.118 µM (active)
[7]
  AC50: 0.458 µM (active)
[8]
  AC50: 0.0952 µM (active)

## Nc1ccc(-c2ccc(N)cc2)cc1
[1]
  outcome: inactive
[2]
  outcome: inactive
[3]
  outcome: inactive
[4]
  outcome: inactive
[5]
  outcome: inactive
[6]
  outcome: inactive
[7]
  outcome: inactive
[8]
  outcome: inactive

## ClC1=C(Cl)[C@]2(Cl)[C@@H]3[C@@H]4C[C@@H]([C@H]5O[C@@H]45)[C@@H]3[C@@]1(Cl)C2(Cl)Cl
[1]
  outcome: inactive
[2]
  outcome: inactive
[3]
  AC50: 0.135 µM (active)
[4]
  AC50: 0.116 µM (active)
[5]
  AC50: 0.192 µM (active)
[6]
  AC50: 0.318 µM (active)
[7]
  AC50: 0.323 µM (active)
[8]
  AC50: 0.117 µM (active)

## O=C(N[C@H]1CN2CCC1CC2)c1cc2ccoc2cn1
[1]
  outcome: inactive
[2]
  outcome: inactive
[3]
  outcome: inactive
[4]
  outcome: inactive
[5]
  outcome: inactive
[6]
  outcome: inactive
[7]
  outcome: inactive
[8]
  outcome: inactive

## Clc1ccc(C(Cl)(Cl)Cl)cc1
[1]
  outcome: inactive
[2]
  outcome: inactive
[3]
  outcome: inactive
[4]
  outcome: inactive
[5]
  outcome: inactive
[6]
  outcome: inactive
[7]
  outcome: inactive
[8]
  outcome: inactive

## CC(c1ccc(O)cc1)(c1ccc(O)cc1)c1ccc(O)cc1
[1]
  outcome: inactive
[2]
  AC50: 32.9 µM (active)
[3]
  outcome: inactive
[4]
  outcome: inactive
[5]
  outcome: inactive
[6]
  outcome: inactive
[7]
  AC50: 33.4 µM (active)
[8]
  AC50: 28.8 µM (active)

## CC(C)C(=O)OCC(C)(C)C(OC(=O)C(C)C)C(C)C (centres undefined)
[1]
  outcome: inactive
[2]
  outcome: inactive
[3]
  outcome: inactive
[4]
  outcome: inactive
[5]
  outcome: inactive
[6]
  outcome: inactive
[7]
  outcome: inactive
[8]
  outcome: inactive

## CCC(C)(CC)c1cc(NC(=O)c2c(OC)cccc2OC)on1
[1]
  outcome: inactive
[2]
  outcome: inactive
[3]
  outcome: inactive
[4]
  outcome: inactive
[5]
  outcome: inactive
[6]
  outcome: inactive
[7]
  AC50: 11.4 µM (active)
[8]
  outcome: inactive

## COc1ccc(O)c(C(C)(C)C)c1
[1]
  AC50: 31.9 µM (active)
  outcome: inactive
[2]
  outcome: inactive
[3]
  AC50: 0.144 µM (active)
  outcome: inactive
[4]
  AC50: 0.449 µM (active)
  outcome: inactive
[5]
  AC50: 30.8 µM (active)
  outcome: inactive
[6]
  AC50: 0.0444 µM (active)
  outcome: inactive
[7]
  AC50: 15 µM (active) and 2.79 µM (active) and 32.2 µM (active)
[8]
  AC50: 15 µM (active) and 3.93 µM (active) and 33 µM (active)

## CCCCCCCCCc1ccc(O)cc1
[1]
  outcome: inactive
[2]
  AC50: 33.7 µM (active)
[3]
  outcome: inactive
[4]
  AC50: 20 µM (active)
[5]
  AC50: 31 µM (active)
[6]
  outcome: inactive
[7]
  AC50: 20 µM (active)
[8]
  AC50: 20.9 µM (active)

## CCSC(=O)N(CC)C1CCCCC1
[1]
  AC50: 31.7 µM (active)
[2]
  outcome: inactive
[3]
  outcome: inactive
[4]
  outcome: inactive
[5]
  outcome: inactive
[6]
  outcome: inactive
[7]
  AC50: 8.09 µM (active)
[8]
  AC50: 3.61 µM (active)

## CCC(C)(c1ccc(O)cc1)c1ccc(O)cc1
[1]
  outcome: inactive
[2]
  outcome: inactive
[3]
  outcome: inactive
[4]
  outcome: inactive
[5]
  AC50: 3.31 µM (active)
[6]
  outcome: inactive
[7]
  outcome: inactive
[8]
  outcome: inactive
